About 7,900 targets were measured; listed, in parts, are those with a hit and a random draw of the rest. About 0.6% of all pairs of compound and target were hits.
How the values were obtained:
Assay in all cases: log2 fold change, soluble protein after heating vs DMSO (PISA); higher = thermal stabilisation; K562 cells, 10 uM, 30 min; active = over 0.2 and 3.5 SD of the protein, either way, in both replicates (recomputed)
[1] = compound: C#Cc1cccc(Nc2ncnc3cc(OCCOC)c(OCCOC)cc23)c1 [erlotinib]
In short: (§1)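 Values are thermal stability changes relative to control samples and are taken from duplicates. They are stated as log2 fold changes. Before quantification by TMTpro 16plex LC-MS/MS with equalised channel sums, K562 cells at 2×10^6 cells/mL were treated with 10 μM compound for 30 min, heated in aliquots for 3 min across 48°C-58°C, pooled, extracted in PBS with 0.5% NP-40 at 4°C, and centrifuged at 21,000xg for 90 min to give the soluble supernatant.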

[2] = compound: C/C(=N\NC(=O)C1=CC(=CC=C1)S(=O)(=O)N2CCOCC2)/C3=C(C=CC(=C3)Cl)O
In short: as §1

[3] = compound: C1=CC(=C(C=C1Cl)C2=NC3=NC=CN=C3C(=N2)NC4=CC=NC=C4)F
In short: as §1

[4] = compound: C1=CC(=CC=C1C2=NC3=C(N2)C=C(C=C3)C(=O)N)OC4=CC=C(C=C4)Cl
In short: as §1

[5] = compound: C1=CC2=C(C=CC(=C2)/C=C\3/C(=O)NC(=NCC4=CC=CS4)S3)N=C1
In short: as §1

[6] = compound: C1=CC2=NC=CN=C2C=C1/C=C/3\C(=O)NC(=O)S3
In short: as §1

[7] = compound: C1=CC=C(C=C1)C2=NC(=C(N2)C3=CC=NC=C3)C4=CC(=C(C=C4)Cl)O
In short: as §1

[8] = compound: C1=CC=C2C(=C1)C3=NNC4=CC=CC(=C43)C2=O
In short: as §1

[9] = compound: C1CCN(C1)C(=O)NC2=CC=CC(=C2)NC3=NC=C(C(=N3)NCCC4=CN=CN4)Br
In short: as §1

[10] = compound: C1CN(CCC1(CC2=CC=C(C=C2)Cl)N)C3=NC=NC4=C3C=CN4
In short: as §1

Measured: log2 fold change

RARS2 (UniProt Q5T160)
inactive: [1] 0.009 | [2] 0.057 | [3] 0.063 | [4] 0.029 | [5] 0.015 | [6] 0.014 | [7] 0.056 | [8] 0 | [9] 0.022 | [10] 0.038

SEPTIN5 (UniProt G3XAH0)
inactive: [1] 0.009 | [2] -0.251 | [3] 0.146 | [4] 0.076 | [5] -0.022 | [6] -0.035 | [7] 0.014 | [8] -0.24 | [9] 0.009 | [10] 0.049

RAB3IL1 (UniProt Q8TBN0)
Sequence of UniProt Q8TBN0 (Q8TBN0 whole entry, looked up): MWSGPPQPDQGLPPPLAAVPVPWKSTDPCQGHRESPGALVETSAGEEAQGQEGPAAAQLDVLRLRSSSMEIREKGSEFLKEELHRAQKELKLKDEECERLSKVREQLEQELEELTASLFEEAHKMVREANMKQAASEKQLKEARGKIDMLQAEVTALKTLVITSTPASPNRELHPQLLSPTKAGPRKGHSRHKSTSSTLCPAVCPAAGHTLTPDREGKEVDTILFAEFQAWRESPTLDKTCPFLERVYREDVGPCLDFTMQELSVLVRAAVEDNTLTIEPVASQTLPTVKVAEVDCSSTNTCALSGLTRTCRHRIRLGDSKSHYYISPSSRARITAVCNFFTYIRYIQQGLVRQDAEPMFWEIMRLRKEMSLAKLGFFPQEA
inactive: [1] -0.007 | [2] -0.007 | [3] 0.057 | [4] 0.005 | [5] 0.019 | [6] 0.019 | [7] -0.02 | [8] -0.039 | [9] -0.004 | [10] -0.013

RTN4IP1 (UniProt Q8WWV3)
inactive: [1] 0.016 | [2] 0 | [3] 0.041 | [4] 0.066 | [5] 0.048 | [6] -0.08 | [7] 0.014 | [8] 0.027 | [9] -0.064 | [10] 0.074

ROR2 (UniProt Q01974)
Sequence of UniProt Q01974 (Q01974 whole entry, looked up): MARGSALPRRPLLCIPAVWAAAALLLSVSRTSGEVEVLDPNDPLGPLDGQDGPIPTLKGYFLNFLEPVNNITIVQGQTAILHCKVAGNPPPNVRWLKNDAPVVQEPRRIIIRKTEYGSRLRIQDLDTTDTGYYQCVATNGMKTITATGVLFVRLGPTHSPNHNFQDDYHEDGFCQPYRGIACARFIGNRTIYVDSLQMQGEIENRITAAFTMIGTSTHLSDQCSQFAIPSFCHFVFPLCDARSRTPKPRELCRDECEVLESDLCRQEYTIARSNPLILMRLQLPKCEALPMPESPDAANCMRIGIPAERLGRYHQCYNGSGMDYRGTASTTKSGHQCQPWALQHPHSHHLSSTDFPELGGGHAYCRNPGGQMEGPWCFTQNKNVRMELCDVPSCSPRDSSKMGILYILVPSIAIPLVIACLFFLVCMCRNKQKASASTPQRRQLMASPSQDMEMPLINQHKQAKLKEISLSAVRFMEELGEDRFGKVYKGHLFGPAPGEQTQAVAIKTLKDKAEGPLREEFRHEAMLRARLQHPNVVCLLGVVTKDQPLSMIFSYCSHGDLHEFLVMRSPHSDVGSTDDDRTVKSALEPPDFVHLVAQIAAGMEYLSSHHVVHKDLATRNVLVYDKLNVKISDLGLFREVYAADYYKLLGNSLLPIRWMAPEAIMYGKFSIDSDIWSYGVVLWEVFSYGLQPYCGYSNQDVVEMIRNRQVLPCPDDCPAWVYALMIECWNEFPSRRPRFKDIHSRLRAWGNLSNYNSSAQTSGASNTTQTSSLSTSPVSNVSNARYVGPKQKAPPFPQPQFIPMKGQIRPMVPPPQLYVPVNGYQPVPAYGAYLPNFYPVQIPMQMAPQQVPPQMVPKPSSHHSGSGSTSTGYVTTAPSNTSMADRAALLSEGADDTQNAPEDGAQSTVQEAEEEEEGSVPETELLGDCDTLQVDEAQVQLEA
inactive: [1] -0.045 | [2] 0.058 | [3] 0.01 | [4] 0.023 | [5] 0.02 | [6] 0.011 | [7] 0.076 | [8] -0.024 | [9] -0.041 | [10] -0.001

RPS14 (UniProt P62263)
inactive: [1] -0.166 | [2] -0.077 | [3] -0.124 | [4] 0.027 | [5] -0.149 | [6] -0.04 | [7] 0.039 | [8] 0.045 | [9] 0.031 | [10] -0.126

RIOK3 (UniProt O14730)
inactive: [1] 0.037 | [2] 0.014 | [3] 0.062 | [4] 0.003 | [5] -0.019 | [6] 0.048 | [7] -0.033 | [8] 0.02 | [9] 0.024 | [10] -0.025

SEC23A (UniProt Q15436)
inactive: [1] 0.026 | [2] 0.1 | [3] 0.022 | [4] -0.036 | [5] -0.024 | [6] 0.021 | [7] 0.005 | [8] -0.018 | [9] 0.019 | [10] -0.019

RCN3 (UniProt Q96D15)
Sequence of UniProt Q96D15 (Q96D15 whole entry, looked up): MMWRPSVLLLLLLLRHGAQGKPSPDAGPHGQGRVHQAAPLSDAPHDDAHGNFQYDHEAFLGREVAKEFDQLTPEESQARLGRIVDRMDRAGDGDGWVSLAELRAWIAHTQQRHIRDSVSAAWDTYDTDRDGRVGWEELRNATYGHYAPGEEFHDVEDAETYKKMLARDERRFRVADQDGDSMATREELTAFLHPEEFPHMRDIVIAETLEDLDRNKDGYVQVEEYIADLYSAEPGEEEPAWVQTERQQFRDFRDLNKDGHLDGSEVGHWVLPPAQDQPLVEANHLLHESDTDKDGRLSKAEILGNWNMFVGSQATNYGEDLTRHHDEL
inactive: [1] 0.033 | [2] 0.013 | [3] 0.058 | [4] 0.048 | [5] 0.03 | [6] -0.029 | [7] -0.057 | [8] -0.023 | [9] 0.07 | [10] -0.103

RAB5IF isoform 5 (UniProt Q9BUV8)
active: [7] 0.373
inactive: [1] 0.071 | [2] 0.093 | [3] 0.098 | [4] 0.055 | [5] -0.061 | [6] 0.112 | [8] 0.036 | [9] 0.027 | [10] 0.267

SKP1 (UniProt P63208)
inactive: [1] -0.003 | [2] -0.036 | [3] 0.05 | [4] -0.011 | [5] -0.048 | [6] 0.045 | [7] 0.047 | [8] 0.009 | [9] -0.006 | [10] 0.03

RRAS2 isoform 4 (UniProt P62070)
Sequence of UniProt P62070 (P62070 whole entry, looked up): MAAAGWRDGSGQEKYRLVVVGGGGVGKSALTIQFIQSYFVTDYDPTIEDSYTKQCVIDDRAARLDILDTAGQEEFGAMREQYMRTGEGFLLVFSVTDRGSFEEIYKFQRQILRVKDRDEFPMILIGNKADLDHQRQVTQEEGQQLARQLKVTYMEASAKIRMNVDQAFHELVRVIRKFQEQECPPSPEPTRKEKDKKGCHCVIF
inactive: [1] 0.002 | [2] -0.076 | [3] -0.046 | [4] 0.015 | [5] -0.006 | [6] 0.038 | [7] -0.015 | [8] -0.059 | [9] -0.085 | [10] 0.093

SCCPDH (UniProt Q8NBX0)
Sequence of UniProt Q8NBX0 (Q8NBX0 whole entry, looked up): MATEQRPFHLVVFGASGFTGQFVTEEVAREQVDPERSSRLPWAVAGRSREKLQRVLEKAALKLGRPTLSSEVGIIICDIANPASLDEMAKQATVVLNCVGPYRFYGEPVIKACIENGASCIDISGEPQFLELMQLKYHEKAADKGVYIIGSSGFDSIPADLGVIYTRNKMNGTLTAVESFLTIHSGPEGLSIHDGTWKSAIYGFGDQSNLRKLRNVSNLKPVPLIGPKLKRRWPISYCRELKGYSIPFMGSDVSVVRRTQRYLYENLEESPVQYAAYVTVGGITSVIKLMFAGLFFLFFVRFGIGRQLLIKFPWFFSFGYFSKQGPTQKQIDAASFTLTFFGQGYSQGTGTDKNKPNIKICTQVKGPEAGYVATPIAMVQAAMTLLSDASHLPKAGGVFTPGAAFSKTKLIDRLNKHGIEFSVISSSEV
inactive: [1] -0.047 | [2] -0.021 | [3] 0.079 | [4] -0.065 | [5] 0.019 | [6] 0.051 | [7] 0.037 | [8] 0.03 | [9] 0.011 | [10] 0.064

SERPINA7 (UniProt P05543)
Sequence of UniProt P05543 (P05543 whole entry, looked up): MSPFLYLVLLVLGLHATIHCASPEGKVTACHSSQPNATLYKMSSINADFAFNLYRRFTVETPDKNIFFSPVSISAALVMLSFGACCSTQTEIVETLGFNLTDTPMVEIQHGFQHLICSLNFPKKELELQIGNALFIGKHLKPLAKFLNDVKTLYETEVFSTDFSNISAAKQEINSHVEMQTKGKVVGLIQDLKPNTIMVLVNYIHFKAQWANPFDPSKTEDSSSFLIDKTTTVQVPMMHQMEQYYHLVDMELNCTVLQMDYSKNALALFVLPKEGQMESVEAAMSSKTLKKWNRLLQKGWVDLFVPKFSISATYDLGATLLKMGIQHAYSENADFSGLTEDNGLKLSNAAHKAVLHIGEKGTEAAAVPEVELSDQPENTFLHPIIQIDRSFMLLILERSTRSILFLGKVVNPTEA
inactive: [1] -0.118 | [2] -0.1 | [3] -0.024 | [4] 0.091 | [5] 0.15 | [6] -0.111 | [7] -0.004 | [8] -0.072 | [9] 0.164 | [10] 0.272

SERINC3 (UniProt Q13530)
inactive: [1] -0.051 | [2] 0.016 | [3] -0.064 | [4] 0.041 | [5] -0.043 | [6] 0.063 | [7] 0.006 | [8] 0.029 | [9] 0.007 | [10] 0.06

RPRD1B (UniProt Q9NQG5)
inactive: [1] -0.065 | [2] 0.086 | [3] 0.036 | [4] 0.028 | [5] 0.063 | [6] 0.052 | [7] 0.042 | [8] -0.005 | [9] 0.009 | [10] -0.046

SEC24A (UniProt O95486)
Sequence of UniProt O95486 (O95486 whole entry, looked up): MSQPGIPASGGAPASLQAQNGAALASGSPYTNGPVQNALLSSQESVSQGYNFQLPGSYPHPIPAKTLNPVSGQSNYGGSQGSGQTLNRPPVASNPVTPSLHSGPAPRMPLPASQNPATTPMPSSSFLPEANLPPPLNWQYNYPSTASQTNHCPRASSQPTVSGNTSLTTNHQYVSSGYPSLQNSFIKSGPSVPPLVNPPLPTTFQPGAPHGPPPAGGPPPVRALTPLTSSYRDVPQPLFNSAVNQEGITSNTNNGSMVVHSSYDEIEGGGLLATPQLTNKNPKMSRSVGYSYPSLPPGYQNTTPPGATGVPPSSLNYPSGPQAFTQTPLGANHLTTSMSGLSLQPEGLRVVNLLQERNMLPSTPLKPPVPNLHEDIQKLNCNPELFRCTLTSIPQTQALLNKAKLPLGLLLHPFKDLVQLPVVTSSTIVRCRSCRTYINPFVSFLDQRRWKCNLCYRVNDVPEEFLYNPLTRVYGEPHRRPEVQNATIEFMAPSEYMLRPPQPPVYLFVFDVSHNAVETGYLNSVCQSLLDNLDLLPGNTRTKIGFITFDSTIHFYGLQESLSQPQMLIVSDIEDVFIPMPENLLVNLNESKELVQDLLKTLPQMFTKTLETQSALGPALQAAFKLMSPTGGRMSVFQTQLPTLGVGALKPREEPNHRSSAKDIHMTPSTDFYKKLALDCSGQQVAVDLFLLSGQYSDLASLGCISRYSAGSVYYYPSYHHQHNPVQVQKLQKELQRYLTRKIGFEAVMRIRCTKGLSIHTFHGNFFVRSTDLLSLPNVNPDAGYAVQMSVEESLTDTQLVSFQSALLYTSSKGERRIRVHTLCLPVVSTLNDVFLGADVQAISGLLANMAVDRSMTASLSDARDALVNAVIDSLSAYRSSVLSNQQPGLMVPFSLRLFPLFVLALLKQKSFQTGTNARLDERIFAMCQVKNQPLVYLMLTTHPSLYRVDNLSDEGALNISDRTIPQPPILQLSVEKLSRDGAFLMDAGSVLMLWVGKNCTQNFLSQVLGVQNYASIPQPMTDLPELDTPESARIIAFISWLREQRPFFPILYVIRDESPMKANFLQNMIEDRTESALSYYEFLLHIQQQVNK
inactive: [1] 0.084 | [2] 0.097 | [3] 0.031 | [4] -0.018 | [5] 0.033 | [6] -0.022 | [7] 0.036 | [8] 0.022 | [9] -0.026 | [10] 0.011

RPP14 (UniProt O95059)
Sequence of UniProt O95059 (O95059 whole entry, looked up): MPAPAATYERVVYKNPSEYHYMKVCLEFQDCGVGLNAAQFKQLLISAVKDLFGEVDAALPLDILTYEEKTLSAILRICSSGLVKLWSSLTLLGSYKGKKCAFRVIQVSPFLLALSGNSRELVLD
inactive: [1] -0.047 | [2] 0.09 | [3] -0.077 | [4] 0.059 | [5] -0.046 | [6] -0.023 | [7] 0.012 | [8] -0.022 | [9] -0.017 | [10] 0.021

RNF14 (UniProt Q9UBS8)
Sequence of UniProt Q9UBS8 (Q9UBS8 whole entry, looked up): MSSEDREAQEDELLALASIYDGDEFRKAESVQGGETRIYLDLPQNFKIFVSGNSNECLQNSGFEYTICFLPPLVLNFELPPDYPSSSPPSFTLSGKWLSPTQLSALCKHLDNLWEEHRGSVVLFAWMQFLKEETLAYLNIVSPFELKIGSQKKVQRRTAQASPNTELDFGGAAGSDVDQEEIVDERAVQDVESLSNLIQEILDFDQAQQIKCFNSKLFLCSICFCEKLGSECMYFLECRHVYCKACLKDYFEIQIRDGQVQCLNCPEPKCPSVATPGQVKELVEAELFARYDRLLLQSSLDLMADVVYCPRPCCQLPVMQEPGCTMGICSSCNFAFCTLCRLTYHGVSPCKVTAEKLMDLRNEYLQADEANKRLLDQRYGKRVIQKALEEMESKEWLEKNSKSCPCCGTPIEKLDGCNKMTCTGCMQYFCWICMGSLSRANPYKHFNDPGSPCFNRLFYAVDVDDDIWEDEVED
inactive: [1] -0.006 | [2] 0.038 | [3] 0.048 | [4] 0.043 | [5] 0.015 | [6] -0.019 | [7] 0.014 | [8] -0.029 | [9] 0.002 | [10] 0.071

RPS15 (UniProt P62841)
inactive: [1] -0.173 | [2] -0.259 | [3] -0.208 | [4] 0.016 | [5] 0.028 | [6] -0.092 | [7] 0.036 | [8] -0.131 | [9] 0.188 | [10] -0.138

RRAGC (UniProt Q9HB90)
inactive: [1] 0.014 | [2] 0.03 | [3] 0.047 | [4] -0.007 | [5] 0.019 | [6] 0.013 | [7] -0.051 | [8] -0.02 | [9] 0.014 | [10] 0.052

RNPS1 (UniProt Q15287)
Sequence of UniProt Q15287 (Q15287 whole entry, looked up): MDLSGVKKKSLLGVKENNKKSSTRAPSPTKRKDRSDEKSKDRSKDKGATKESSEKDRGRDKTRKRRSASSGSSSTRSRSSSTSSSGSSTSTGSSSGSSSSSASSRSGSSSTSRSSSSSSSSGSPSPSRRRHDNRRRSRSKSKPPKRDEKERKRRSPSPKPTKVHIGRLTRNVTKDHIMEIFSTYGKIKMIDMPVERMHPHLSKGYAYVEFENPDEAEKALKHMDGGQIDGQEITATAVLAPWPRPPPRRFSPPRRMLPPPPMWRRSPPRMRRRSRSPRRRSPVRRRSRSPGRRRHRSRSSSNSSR
inactive: [1] 0.008 | [2] 0.194 | [3] 0.06 | [4] 0.053 | [5] 0.164 | [6] 0.013 | [7] -0.022 | [8] -0.319 | [9] 0.048 | [10] -0.118

RRP36 (UniProt Q96EU6)
Sequence of UniProt Q96EU6 (Q96EU6 whole entry, looked up): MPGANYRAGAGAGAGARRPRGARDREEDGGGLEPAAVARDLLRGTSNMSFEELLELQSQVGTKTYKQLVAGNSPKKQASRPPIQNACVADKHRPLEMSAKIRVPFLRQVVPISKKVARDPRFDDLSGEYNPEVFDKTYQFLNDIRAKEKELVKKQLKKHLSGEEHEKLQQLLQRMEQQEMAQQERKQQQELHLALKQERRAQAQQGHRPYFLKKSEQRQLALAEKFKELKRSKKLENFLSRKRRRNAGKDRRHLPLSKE
inactive: [1] -0.192 | [2] -0.147 | [3] -0.586 | [4] -0.005 | [5] -0.133 | [6] -0.06 | [7] 0.019 | [8] 0.012 | [9] 0.045 | [10] -0.146

RPS2 (UniProt P15880)
inactive: [1] -0.199 | [2] -0.138 | [3] -0.323 | [4] 0.047 | [5] -0.1 | [6] -0.039 | [7] -0.064 | [8] -0.041 | [9] 0.086 | [10] -0.162

RABGAP1L isoform 5 (UniProt Q5R372)
inactive: [1] 0.114 | [2] 0.043 | [3] -0.076 | [4] 0.089 | [5] -0.007 | [6] 0.045 | [8] -0.097 | [9] 0.023 | [10] 0.016

SHCBP1 (UniProt Q8NEM2)
inactive: [1] -0.013 | [2] -0.029 | [3] -0.027 | [4] 0.018 | [5] 0.137 | [6] 0.028 | [7] -0.104 | [8] 0.054 | [9] 0.127 | [10] -0.128

SENP6 (UniProt Q9GZR1)
inactive: [1] 0.028 | [2] 0.033 | [4] -0.049 | [5] -0.029 | [6] 0.08 | [7] -0.011 | [8] -0.078 | [9] -0.061 | [10] 0.049
active: [3] 0.237

RHEB (UniProt Q15382)
inactive: [1] 0.028 | [2] 0.042 | [3] 0.075 | [4] -0.041 | [5] 0.008 | [6] 0.008 | [7] -0.008 | [8] -0.004 | [9] -0.005 | [10] 0.041

SH3PXD2B (UniProt A1X283)
inactive: [1] 0 | [2] -0.036 | [3] -0.013 | [4] -0.153 | [5] 0.04 | [6] -0.012 | [8] 0.04 | [9] -0.034 | [10] 0.132
